Screen size: about 360,000 compounds; about 3,000 (0.83%) were called active. The sample holds actives, similar compounds and a random draw of the others, so the mix is not that of the screen. A number with no mark means an inactive call. Cut-off read from the data, not from the text of the source: active = inhibition above about 38%; inactive = the rest.
target: G-protein coupled receptor 183 (Homo sapiens) (UniProt P32249); test: EBI2 receptor antagonists, beta-arrestin recruitment, primary screen, cell-based, luminescence, 7a,25-OHC stimulation, uHTS (AID 651636); settings: 7a,25-OHC stimulated, at 5 µM, stronger effect = higher value;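 note: enzyme fragment complementation signal reports receptor beta-arrestin coupling in cells; 0% = agonist plus DMSO wells and 100% = wells without agonist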
Sequence (P32249 whole entry, looked up, the tested form may be a part): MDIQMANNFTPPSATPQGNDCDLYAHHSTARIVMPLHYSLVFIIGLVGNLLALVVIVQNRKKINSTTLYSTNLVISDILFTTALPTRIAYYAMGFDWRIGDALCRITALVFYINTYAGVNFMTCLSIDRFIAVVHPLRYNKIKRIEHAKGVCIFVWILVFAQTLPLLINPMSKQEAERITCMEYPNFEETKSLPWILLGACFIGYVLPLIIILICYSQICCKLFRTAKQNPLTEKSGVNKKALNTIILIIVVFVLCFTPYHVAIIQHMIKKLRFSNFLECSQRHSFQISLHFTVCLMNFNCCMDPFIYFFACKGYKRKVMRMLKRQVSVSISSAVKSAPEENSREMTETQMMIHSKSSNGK

| SMILES | inhibition |
| --- | --- |
| O=C(/C=C/c1ccc(Cl)cc1)N1CCN(c2ccccc2[N+](=O)[O-])CC1 | 93.1% (active) |
| Cc1cc(F)ccc1NC(=S)NCCc1ccccc1 | 1.81% |
| COC(=O)[C@]12CCCCC=C1N(Cc1ccco1)C(=O)[C@H](CC(=O)NCC1CCCCC1)C2 | -6.57% |
| C=CCOc1ccc(/C=C/C(=O)OCC(=O)NC(C)c2ccc(F)cc2)cc1 (stereo not drawn) | 29.1% |
| Cc1ccc(-c2nn(-c3ccccc3)cc2C(=O)Nc2cccc(S(=O)(=O)N3CCOCC3)c2)cc1 | 27.6% |
| Cc1ccccc1C(=O)NCC(c1ccco1)N1CCc2ccccc21 (stereo not drawn) | 6.76% |
| O=C(c1cc2cc(F)ccc2[nH]1)N1CCN(c2ccc(F)cc2)CC1 | 71.3% (active) |
| COc1ccc(N(CCC(=O)NCCc2ccccc2)S(=O)(=O)c2ccc(C)cc2C)cc1 | 9.4% |
| CCC(C)(C)NC(=O)c1cc([N+](=O)[O-])ccc1N1CCCCC1 | 79.2% (active) |
| NCCCCC(C(=O)O)N(C(=O)OCc1ccccc1)C(=O)OCc1ccccc1 (stereo not drawn) | -5.81% |
| COc1ccc(C)cc1NC(=O)CSc1nnc(CC(=O)Nc2ccccc2F)n1C | 6.35% |
| O=C(O)C1CC=CCC1C(=O)NCCc1ccccc1 (stereo not drawn) | -5.64% |
| N#Cc1ccc(C2=CC(=O)C[C@H](c3ccc(Cl)cc3)C2)cc1 | 80.3% (active) |
| N#CC(=C1SC=CS1)c1nc(-c2ccccc2)cs1 | -66.2% |
| COCCNC(=S)c1ccc(OC)cc1 | -12.7% |
| COc1ccc(-c2nc(N)ncc2-c2ccc(Cl)cc2)c(O)c1 | 88.2% (active) |
| CCN(C(=O)CSc1ncnc2sccc12)c1c(N)n(Cc2ccccc2)c(=O)[nH]c1=O | -7.44% |
| COc1ccc(/C=C/C(=O)c2cc(Br)ccc(=O)c2O)cc1 | -0.626% |
| O=C(CNC(=O)c1ccccc1Br)NCCSc1ccc(Br)cc1 | 22% |
| O=C(NNC1=C(C(=O)C(F)(F)F)CCC1)c1ccncc1 | 8.49% |
| CC1CCc2sc3nc(N4CCN(CCO)CC4)n4ncnc4c3c2C1 (stereo not drawn) | 61.6% (active) |
| COc1ccccc1C(c1nnnn1C(C)(C)C)N1CCN(Cc2ccccc2)CC1 (stereo not drawn) | -27.6% |
| COc1ccc(S(=O)(=O)N2CCCCC2)cc1NC(=O)c1cc([N+](=O)[O-])ccc1N1CCOCC1 | 15.7% |
| CCN1CCN(c2ccc([N+](=O)[O-])cc2C(=O)c2ccc(Cl)cc2)CC1 | 8.05% |

| SMILES | inhibition |
| --- | --- |
| O=C(CCCOc1ccccc1)NNC(=O)c1ccc(Cl)cc1 | 17.9% |
| COc1ccc(S(=O)(=O)NCC(=O)NCc2cc(=O)n(C)c(=O)n2C)cc1F | 2.08% |
| Cc1cccc(OCC(O)CN2CCN(S(=O)(=O)c3ccc(C)cc3C)CC2)c1 (stereo not drawn) | 54.6% (active) |
| CN(Cc1ccc(F)cc1)C(=O)COc1ccc2ccccc2c1 | 93.1% (active) |
| CN1CCN(C(=O)c2ccc(-c3cc4nc(NCc5cccnc5)n(C)c(=O)c4s3)cc2)CC1 | -2.23% |
| N=C1C(=O)OCC1c1ccccc1NC(=O)CN1CCCCC1 (stereo not drawn) | -2.7% |
| COc1ccccc1CC1(C)C(=O)Nc2ccc(OC(F)(F)F)cc21 (stereo not drawn) | 3.59% |
| O=C(Nc1ccccc1Cl)/C(Cl)=C(\Cl)S(=O)c1ccccc1 (stereo not drawn) | 59.7% (active) |
| CCOc1ccc(S(=O)(=O)NCCC(=O)NCC2CCCO2)cc1 (stereo not drawn) | -4.42% |
| O=C(Nc1ncc2c(n1)-c1ccccc1OC2)c1ccc(Cl)cc1 | 9.5% |
| CCOC(=O)/C=C/CN(C(=O)OC(C)(C)C)S(=O)(=O)N1CC=CC1 | 0.259% |
| COc1ccc(C2Nc3ccccc3C(=O)N2c2ccc(Cl)cc2)cc1Cn1cc([N+](=O)[O-])cn1 (stereo not drawn) | 4.76% |
| COc1ccc(S(=O)(=O)N2CCOCC2)cc1C(=O)NC1CCCCC1 | 3.75% |
| CCN(CC(=O)NCc1cccs1)C(=O)c1ccccc1F | 0.894% |
| CCOc1cc(-c2conc2N)cc(OCC)c1OCC | 7.1% |
| Cc1cccc(C)c1NC(=O)CN1CCN(c2ccc(F)cc2)CC1 | 0.0279% |
| COc1ccc2c(c1)C(=O)Nc1cc(Cl)ccc1N2 | 10.9% |
| CC1CCN(S(=O)(=O)c2ccc(NC(=O)C3CC(=O)N(c4ccccc4)C3)cc2)CC1 (stereo not drawn) | 38% |
| CC(=O)N1CCN(CC(c2ccccc2)c2ccccc2)CC1 | -1.32% |
| Cc1nnnn1/C(=C\c1ccccc1)C(=O)OCC(=O)N1CC2(C)CC1CC(C)(C)C2 (stereo not drawn) | 31.6% |
| O=C(NNC(=S)Nc1ccc(F)cc1)[C@H]1C[C@@H]1c1ccccc1 | -13.1% |
| CS(=O)(=O)N1CCN(C(=O)CSc2ccccc2)CC1 | 4.92% |
| O=C(OCc1nnc(-c2ccccc2)o1)c1cc(=O)[nH]c2ccccc12 | -5.82% |
| Cc1[nH]c2c(C(=O)N3CCCC(CCC(=O)NCc4ccccc4F)C3)cccc2c1C (stereo not drawn) | 2.8% |

| SMILES | inhibition |
| --- | --- |
| CCC1SC(CC)C(=O)N(CC(=O)NC2CCCCC2)C1=O (stereo not drawn) | -0.813% |
| FC(F)(F)c1cccc(-c2nc3ccccc3n2C(c2ccccc2)c2nc3ccccc3[nH]2)c1 (stereo not drawn) | 8.62% |
| Cc1ccc(-n2c(CNc3ccc(F)cc3)nnc2SCC(=O)N2CCOCC2)cc1 | 7.68% |
| Cc1ccc(S(=O)(=O)N2CCN(C(=O)CSc3cc(C)ccc3C)CC2)c(C)c1 | 64.3% (active) |
| CCOC(=O)C1CCN(C(=O)COc2cc(C)c(Br)c(C)c2)CC1 | 74.6% (active) |
| CCN(CCCNC(=O)CSc1cc(=O)n(C)c2cc(Cl)ccc12)Cc1ccccc1 | 8.14% |
| Cn1c(NC(=O)c2ccco2)c(-c2ccccc2Cl)c(=O)c2ccccc21 | 2.45% |
| CCc1nn(CCCC(=O)NC(C)c2ccccc2)c(=O)c2cc3occc3n12 (stereo not drawn) | -11% |
| O=C(CN1CCN(S(=O)(=O)c2ccc(Cl)s2)CC1)N1CCCCC1 | -6.5% |
| CC(=O)c1ccc(S(=O)(=O)N2CCC(Oc3ccc(-n4cnnn4)cc3)CC2)cc1 | 2.61% |
| Cc1ccc(-c2c(C)n([O-])c3c([n+]2=O)CCC3)cc1 | 0.406% |
| CC(=O)C[C@@H]1OC[C@H](CO)N1S(=O)(=O)c1ccc(C)cc1 | 3.35% |
| COc1ccccc1N1CCN(C(=O)Cn2nnc(-c3cccs3)n2)CC1 | -14.3% |
| CCOC(=O)C1CCN(C(=O)COc2cccc3ccccc23)CC1 | 6.68% |
| COC(=O)C[C@H]1C=C[C@@H](NS(=O)(=O)c2ccc(C)cc2)[C@@H](CO)O1 | -0.992% |
| Fc1ccccc1/C=N/Nc1cc(N2CCCCC2)ncn1 | 53.8% (active) |
| Cc1ccc(S(=O)(=O)NCC(=O)N(CC(=O)NC2CCCCC2)Cc2ccco2)cc1 | -11.2% |
| COC(=O)c1ccc(NC(=O)c2cc3c(CO)cnc(C)c3oc2=Nc2cccc(C(N)=O)c2)cc1 | 12.4% |
| O=S(=O)(c1ccc(Cl)s1)N1CCC2(CC1)OCCO2 | 1.76% |
| Cc1cccc(C)c1-n1nnnc1C(CCc1ccccc1)N1CCN(C/C=C/c2ccccc2)CC1 (stereo not drawn) | 39.8% (active) |
| COc1ccc(OC)c(C(=O)c2coc3ccc(OC)cc23)c1 | 5.5% |
| O=C(NNC(=O)c1ccc2ccccc2c1)c1ccc(Cl)cc1 | 60.9% (active) |
| CN(O)C(=S)c1ccccc1 | 43% (active) |
| COc1ccc(Br)cc1CN(C)C(=O)C1CC(=O)N(C2CCCC2)C1 (stereo not drawn) | 7.14% |

| SMILES | inhibition |
| --- | --- |
| CC1(C)NC(=O)N(CC(=O)Nc2ccc(-c3ccccc3)cc2)C1=O | -7.07% |
| O=C(Nc1ccc2c(c1)CCC2)c1ccc(Br)s1 | -9.47% |
| Clc1cccc(N=C2NN=C(c3ccc4c(c3)OCCO4)CS2)c1 | 49.5% (active) |
| N/C(=N\OC(=O)CCc1ccccc1)c1ccc(Cl)cc1 | 12.5% |
| O=S(=O)(Nc1cccc(-n2cnnn2)c1)c1cnc(Cl)c(Cl)c1 | -8.42% |
| Cc1ccc(S(=O)(=O)N2[C@@H](c3cccc4ccccc34)C(C(=O)O)=C[C@H]2C(C)(C)C)cc1 | -1.04% |
| CC(C)CC1(C)NC(=O)N(CC(=O)Nc2ccc3c(c2)OCCO3)C1=O (stereo not drawn) | 10.5% |
| O=C(O)C1=C(C(=O)O)C2CCC1C2 | 6.95% |
| CSc1ccc(Cl)c(C(=O)OCC(=O)N2CCNC2=O)c1 | 5.05% |
| Cc1cc(C(=O)N2CCN(c3ccccn3)CC2)c(C)o1 | -3.6% |
| CCN1CCN(C(=O)N(Cc2ccc(Cl)cc2)S(=O)(=O)c2ccc(C)cc2)CC1 | -6.18% |
| O=C(c1cc(=O)c2ccccc2o1)N1CCN(c2ccccc2)CC1 | 48.1% (active) |
| CC[C@@H]1Cc2cc(O)ccc2C2=C1c1ccc(O)cc1C[C@H]2CC | 49.4% (active) |
| O=C(CC1SCCNC1=O)Nc1ccc(Cl)cc1 (stereo not drawn) | 0.627% |
| O=C(/C=C/c1cccc([N+](=O)[O-])c1)N1CCN(Cc2ccccc2)CC1 | 53.3% (active) |
| CCOC(=O)N1CCN(C(=O)CSc2nc(C)nc3c2c(=O)n(C)c(=O)n3C)CC1 | -7.04% |
| c1ccc(CCn2nnnc2CN2CCN(C3CCCC3)CC2)cc1 | -2.13% |
| Cc1ccc(-c2cc(C(F)(F)F)n3ncc(C(=O)N4CCCCC4c4cccnc4)c3n2)cc1 (stereo not drawn) | 19.8% |
| O=C(COc1ccc2c(c1)CCC2)N1CCN(c2ccc(F)cc2)CC1 | 44.5% (active) |
| COc1ccc(N(C(=O)c2snc(C(N)=O)c2N)C(C(=O)NC2CCCC2)c2ccc(C)o2)c(OC)c1 (stereo not drawn) | 34.7% |
| Cc1ccc2oc(=O)c3cnn(CC(=O)N4CCCCCC4)c3c2c1 | 57.7% (active) |

— PubChem BioAssay AID651636 (Sanford-Burnham Center for Chemical Genomics, 2012)
